Read-out in test [1]: Tumor necrosis factor receptor 1 (TNFRSF1A), TNFRSF1A (gene 7132)
In words: LTEA_HepaRG_TNFRSF1A: Life Technologies and Expression Analysis (LTEA) Assay for Tumor necrosis factor receptor 1 (TNFRSF1A) using HepaRG (AID 2283535). The settings on record: mRNA level, 48 h; actives raise or lower the signal. The gist of the method:
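Differentiated human HepaRG cells were exposed in duplicate for 48 h in serum-free induction medium to eight concentrations (top 100 uM, half-log steps, 0.5% DMSO). TNFRSF1A mRNA was quantified by qRT-PCR, normalized to ACTB, GAPDH and POLR2A, then fitted bidirectionally against DMSO.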

Read-out in test [2]: Thyroid Hormone Responsive (THRSP), THRSP (gene 7069)
In words: LTEA_HepaRG_THRSP: Life Technologies and Expression Analysis (LTEA) Assay for Thyroid Hormone Responsive (THRSP) using HepaRG (AID 2283536). As to conditions: mRNA level, 48 h; actives raise or lower the signal. The gist of the method:
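Cell model: human HepaRG, approx. 100,000 cells/well, 0.5% DMSO vehicle. Exposure lasts 48 h; phenobarbital 1 mM serves as induction positive control. Gene expression is measured by qRT-PCR against three endogenous control genes.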

Read-out in test [3]: Cellular tumor antigen p53 (Homo sapiens) (UniProt P04637)
In words: LTEA_HepaRG_TP53: Life Technologies and Expression Analysis (LTEA) Assay for Tumor Protein P53 (TP53) using HepaRG (AID 2283537). As to conditions: mRNA level, 48 h; actives raise or lower the signal. In short, it runs like this:
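Read-out is TP53 transcript level by microfluidic qRT-PCR, normalised to three housekeeping genes and fitted bidirectionally against DMSO. Human HepaRG cells received compounds for 48 h, highest concentration 100 uM.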

Read-out in test [4]: UDP glucuronosyltransferase (UGT1A1), UGT1A1 (gene 54658)
In words: LTEA_HepaRG_UGT1A1: Life Technologies and Expression Analysis (LTEA) Assay for UDP glucuronosyltransferase (UGT1A1) using HepaRG (AID 2283538). The settings on record: mRNA level, 48 h; actives raise or lower the signal. The gist of the method:
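UGT1A1 transcript level, measured by qRT-PCR with three housekeeping genes for normalization, after 48 h treatment of human HepaRG cells (0.5% DMSO, duplicates, up to 100 uM, half-log steps, 8 points). Curves fit both directions against DMSO baseline.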

Read-out in test [5]: UDP glucuronosyltransferase (UGT1A6), UGT1A6 (gene 54578)
In words: LTEA_HepaRG_UGT1A6: Life Technologies and Expression Analysis (LTEA) Assay for UDP glucuronosyltransferase (UGT1A6) using HepaRG (AID 2283539). The settings on record: mRNA level, 48 h; actives raise or lower the signal. The gist of the method:
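Human HepaRG cells were dosed for 48 h in serum-free induction medium with 0.5% DMSO vehicle, eight-point half-log series from 100 uM, in duplicate. UGT1A6 mRNA was measured by qRT-PCR, normalized to ACTB, GAPDH, POLR2A, and fitted bidirectionally against DMSO.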

The nature of test [6]: LTEA_HepaRG_LDH_cytotoxicity: Cytotoxicity Assessment in the Life Technologies and Expression Analysis (LTEA) Assay (AID 2283563; active = hit-call score of the fitted dose curve at least 0.9, where 1 is the maximum;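 for AC50: LDH activity released into spent culture medium as a marker of cell death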). The gist of the method: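 Differentiated human HepaRG cells, plated 48 h beforehand, were switched to serum-free induction medium and exposed for 48 h to eight half-log concentrations (top 100 uM) in 0.5% DMSO. LDH was measured in spent medium; activity was fitted relative to DMSO vehicle.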

Test [7] is described as follows: TOX21_p53_BLA_p2_viability: Viability Assessment in the Tox21 HCT-116 p53 Agonism Beta-lactamase Assay, Phase 2 (AID 2283591; active = hit-call score of the fitted dose curve at least 0.9, where 1 is the maximum;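 note: compound exposure lasted 16 h at 37 °C; actives lower the ATP signal meaning cytotoxicity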). The gist of the method:
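HCT-116 p53-bla cells (4000/well) rested 5 h at 37C, then received compounds in DMSO (217-fold dilution) for 16 h at 37C, 5% CO2. After the CCF4 read, CellTiter-Glo was added; ATP luminescence was read after 30 min at room temperature.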

Test [8] concerns the target Cellular tumor antigen p53 (Homo sapiens) (UniProt P04637). In words: TOX21_p53_BLA_p2_ratio: Tox21 HCT-116 p53 Agonism Beta-lactamase Assay, Ratio, Phase 2 (AID 2283592; active = hit-call score of the fitted dose curve at least 0.9, where 1 is the maximum). In short, it runs like this: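 Ratio endpoint: beta-lactamase cleavage of CCF4-AM, blue (460 nm) over green (530 nm). HCT116 reporter line; 16 h treatment, 37C; substrate 2 h RT.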
Test [9] in a line: ATG_XTT_Cytotoxicity: Cytotoxicity Assessment in the Attagene TRANS-FACTORIAL HepG2 Assay (AID 2283584; active = hit-call score of the fitted dose curve at least 0.9, where 1 is the maximum;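 for AC50: cells exposed to compound for 24 h before reading; active means loss of viability signal versus DMSO baseline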). In short, it runs like this: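 HepG2 human liver cells, transiently transfected with multiple GAL4-UAS reporter units, were dosed and read at 24 h by XTT as cell number. Loss of signal was fitted relative to DMSO negative control baseline.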

Where “and” joins values, the source holds several entries; their conditions need not be identical. Equal entries are not always repeated. Inconclusive results are not listed. Some structures have more than one record in an assay (separate samples or runs), and their calls can disagree. Calls of active or inactive are those of the source. Rule for the calls, unless noted: active = hit-call score of the fitted dose curve at least 0.9, where 1 is the maximum; inactive = score below 0.9.

Sequence of Cellular tumor antigen p53 (Homo sapiens) (P04637 whole entry, looked up, the tested form may be a part): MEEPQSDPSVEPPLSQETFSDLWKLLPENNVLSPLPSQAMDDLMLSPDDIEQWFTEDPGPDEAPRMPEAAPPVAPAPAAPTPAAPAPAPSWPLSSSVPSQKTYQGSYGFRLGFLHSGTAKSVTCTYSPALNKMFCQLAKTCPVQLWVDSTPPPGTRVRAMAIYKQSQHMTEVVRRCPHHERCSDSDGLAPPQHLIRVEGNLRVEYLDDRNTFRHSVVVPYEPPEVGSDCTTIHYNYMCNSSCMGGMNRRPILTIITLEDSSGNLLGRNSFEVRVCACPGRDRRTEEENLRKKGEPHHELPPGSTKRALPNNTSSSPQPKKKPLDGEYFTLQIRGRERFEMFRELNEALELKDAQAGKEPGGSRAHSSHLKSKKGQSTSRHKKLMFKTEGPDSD

The AC50 is the midpoint of the concentration-response curve, whichever way the signal moves. As to `CCOC(=O)O[C@H](C)OC(=O)c1ccc2c(c1)cc(C(=O)NC1CCN(C(C)C)CC1)n2Cc1cc(-c2ccc(Cl)s2)on1`, the compound was classed as inactive in test [1], in [3], in test [4] and in test [5]. Moreover, the AC50 is 16 µM (active) in test [2], 79.2 µM (active) in test [6], 16.1 µM (active) in test [7] and 27.9 µM (active) in test [8].

Consider `CN(C)C(=O)C1(N2CCCCC2)CCN(CC[C@@]2(c3ccc(Cl)c(Cl)c3)CN(C(=O)c3ccccc3)CCO2)CC1`, for which the AC50 in test [1] is 27.5 µM (active); in test [2], 24.2 µM (active); in test [3], 47.2 µM (active); in [4] it was 27.6 µM (active); in test [5] it was 25.7 µM (active); in test [6] it was 20 µM (active). Besides, the AC50 is 37.8 µM (active) in [7] and 70.9 µM (active) in test [8].

In the case of `O=C(O)Cn1c(=O)n(Cc2ccc(Br)cc2F)c(=O)c2ccc(Cl)cc21`, the compound was called inactive in [1], in test [3], in test [5], in test [6], in test [7] and in test [8]. The AC50 was 10.3 µM (active) in test [2] and 17.7 µM (active) in test [4].

In the case of `OCCO`, the result in test [1], in test [2], in test [4], in test [5], in [6] and in test [9] was inactive. For the same compound, the compound was classed as inactive in test [7] and in test [8]. Moreover, the AC50 in [3] is 9.97 µM (active).

Take `c1ccc(C[n+]2cccc3ccccc32)cc1`: the AC50 in test [1] was 27.3 µM (active); in [2], 50 µM (active); in test [3], 35.7 µM (active); in [4], 26 µM (active); in [6], 34.4 µM (active). Further, the outcome in test [5], in test [9], in [7] and in [8] was inactive.

As to `CCCCCCCCOC(=O)c1cc(O)c(O)c(O)c1`, the compound was classed as inactive in test [1], in test [2], in test [3], in [4], in test [5] and in test [6]. For the same compound, in [9], the outcome was inactive. For the same compound, the AC50 in [7] is 27.6 µM (active); in test [8], 50 µM (active).

As to `CC[C@@H]1C[C@H](N(Cc2cc(C(F)(F)F)cc(C(F)(F)F)c2)C(C)=O)c2cc(C(F)(F)F)ccc2N1C(=O)OC(C)C`, the compound was classed as inactive in [1], in test [2], in test [3], in [5], in test [6] and in test [8]. Moreover, the AC50 in test [4] was 0.546 µM (active).

Regarding `O=C=NCCCCCCN=C=O`, the compound was classed as inactive in [1], in [2], in [3], in test [4], in [5] and in [6]. For the same compound, in test [8], the outcome was inactive.

Take `O=c1ccc2ccccc2o1`: the compound was classed as inactive in test [1], in [2], in [3], in test [5], in test [6] and in test [7]. Further, the result in test [8] was inactive. The AC50 in test [4] was 65.4 µM (active).

With `Cc1cc2c(cc1C(F)(F)F)N(C(=O)Nc1ccc(Oc3cccnc3C)nc1)CC2`, the AC50 in test [1] was 73.6 µM (active); in [3], 75 µM (active); in test [4], 81.4 µM (active); in test [5], 76.1 µM (active); in [6] it was 70.5 µM (active). Further, the outcome in [2], in [7] and in test [8] was inactive.

As to `Cc1ccc2oc(CN(Cc3ccccc3)C(=O)Nc3c(F)cc(F)cc3F)c(-c3ccc(Cl)cc3)c2c1`, the result in test [1], in test [2], in test [4], in [5], in test [6] and in test [9] was inactive. Further, the call in test [7] and in [8] was inactive. In test [3], the AC50 is 44.2 µM (active).

With `COc1cccc([C@H](O)C2CCN(CCc3ccc(F)cc3)CC2)c1OC`, the compound was classed as inactive in test [1], in [2], in test [3], in test [4], in test [5] and in [6]. Besides, the compound was classed as inactive in test [7].

For `O=C(O)c1ccccc1C(=O)OCc1ccccc1`, the outcome in test [1], in test [2], in test [3], in test [5], in test [9] and in test [7] was inactive. In addition, the result in test [8] was inactive. Besides, in [4], the AC50 is 24.3 µM (active).

Regarding `Cc1occc1C(=O)Nc1ccc(C(=O)N2CCC(F)(F)/C(=C\C(=O)N3CCC(N4CCCCC4)CC3)c3ccccc32)cc1`, the compound was classed as inactive in [1], in test [2], in test [3], in test [5], in test [7] and in test [8]. Moreover, the AC50 in [4] was 54.3 µM (active); in [6], 49.6 µM (active).

On to `CCCCCCCCCCCC[N+](C)(C)C`, for which the result in test [1], in test [2] and in test [9] was inactive. The half-maximal activity concentration (AC50) in test [3] is 81.9 µM (active); in [4], 88.3 µM (active); in test [5], 89.9 µM (active); in test [6], 90.4 µM (active); in test [7], 85.2 µM (active) and 79.6 µM (active) and 73.5 µM (active); in test [8], 14.7 µM (active) and 14.2 µM (active) and 14.1 µM (active).

Regarding `C[C@]12CC[C@@H]3c4ccc(O)cc4CC[C@H]3[C@@H]1CCC2=O`, the outcome in [1], in test [2], in test [5], in test [6], in test [9] and in test [8] was inactive. Moreover, the AC50 in [4] is 5.13 µM (active).

As for `O=c1c(-c2ccc(O)cc2)coc2cc(O)cc(O)c12`, the outcome in [1], in test [2], in test [3], in test [4], in [5] and in test [6] was inactive. For the same compound, the call in [9], in test [7] and in test [8] was inactive. Also, the AC50 in test [8] is 18 µM (active).

Consider `O=C(O)c1ccccc1-n1cc(C(=O)O)c(=O)c2cc(Nc3c(F)cc(F)cc3Cl)c(Cl)cc21`, for which the values for the AC50 in [1] and in [5] were 0.0319 µM (active) and 0.0904 µM (active), respectively. Besides, the compound was classed as inactive in [2], in [3], in test [4], in [6] and in [8].

As for `CN(C)c1ccc(C(=C2C=CC(=[N+](C)C)C=C2)c2ccc(N(C)C)cc2)cc1`, the concentration at half-maximal activity (AC50) in test [1] is 8.56 µM (active); in test [2], 2.48 µM (active); in [3], 23.3 µM (active); in [4] it was 16.8 µM (active); in [5] it was 10.4 µM (active); in test [6], 9.3 µM (active). The AC50 in test [9] is 12.3 µM (active); in [7], 23.6 µM (active) and 19.1 µM (active) and 23 µM (active); in test [8], 33.6 µM (active) and 32.8 µM (active) and 7.06 µM (active).

As to `COc1ccc2cc(S(=O)(=O)N[C@H](CC(=O)N[C@H](Cc3ccc(CN4[C@H](C)CCC[C@@H]4C)cc3)C(=O)N(C)C(C)C)c3ccc4c(c3)OCO4)ccc2c1`, the AC50 was 21.2 µM (active) in test [1]; 24.1 µM (active) in [3]; 26 µM (active) in test [4]; 23.2 µM (active) in [5]; 20.7 µM (active) in test [6]; 74.2 µM (active) in [7]. Moreover, the AC50 in [8] is 70.3 µM (active). The compound was called inactive in test [2].

Turning to `Cc1cc(F)ccc1-c1cc(N2CC[C@@H](O)[C@H]2CO)ncc1N(C)C(=O)C(C)(C)c1cc(C(F)(F)F)cc(C(F)(F)F)c1`, the outcome in test [1] and in test [5] was inactive. Also, the AC50 was 20.6 µM (active) in test [2]; 19.9 µM (active) in test [3]; 23 µM (active) in [4]; 30.9 µM (active) in test [6]; 23.3 µM (active) in test [9]; 11 µM (active) in test [7]. Further, the AC50 in test [8] was 21.8 µM (active).

For the origin of these results see PubChem BioAssay (EPA / NIEHS).
